Activity calls are given as the source filed them. The calls were made as follows: active = hit-call score of the fitted dose curve at least 0.9, where 1 is the maximum; inactive = score below 0.9.

The term AC50 denotes the midpoint of the concentration-response curve, whichever way the signal moves.

A short description of test [1]: ATG_CRE_CIS: Attagene CIS-FACTORIAL HepG2 Assay for human cAMP Responsive Element (CRE) binding protein 3 (AID 2282926). To be noted: HepG2 CRE cis-reporter, Attagene multiplexed mRNA; actives raise or lower the signal. The essentials: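 Induced reporter mRNA from a CRE cis element, measured in HepG2 among many multiplexed units at 24 h. Detection used RT-PCR plus capillary electrophoresis of fluorescent fragments; DMSO served as negative control.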

Test [2] has as its target CCAAT/enhancer-binding protein beta (Homo sapiens) (UniProt P17676). Put plainly: ATG_C_EBP_CIS: Attagene CIS-FACTORIAL HepG2 Assay for human CCAAT/Enhancer Binding Protein (C/EBP) beta (AID 2282927). To be noted: HepG2 Attagene cis-factorial transcription factor reporter; actives raise or lower the signal. The essentials: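 HepG2 transiently transfected with multiplexed reporter units under cis-regulatory promoters reporting endogenous C/EBPb activity. After 24 h exposure, reporter mRNA assayed by RT-PCR, fluorescent labelling, HpaI digestion and capillary electrophoresis; bidirectional fitting versus DMSO.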

Test [3] in a line: ATG_CMV_CIS: Attagene CIS-FACTORIAL HepG2 Assay for human CMV (Internal Marker) (AID 2282928).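 Also: endpoint acts as a background internal control marker rather than a target.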 To be noted: HepG2 CMV promoter reporter, transcription factor profiling; actives raise or lower the signal. The essentials: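 Fluorescence intensity of RT-PCR-derived reporter fragments, resolved by capillary electrophoresis, gives the signal. HepG2 liver cells bearing transfected cis-element reporters were treated 24 h; activity in either direction was fit relative to DMSO-treated controls.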

The nature of test [4]: ATG_DR4_LXR_CIS: Attagene CIS-FACTORIAL HepG2 Assay for human Liver X Receptor (LXR), DR4 submotif (AID 2282929). The note with it: HepG2 Attagene DR4 cis-reporter, mRNA transcription; actives raise or lower the signal. The essentials:
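Fluorescence intensity of labelled reporter cDNA fragments, separated by capillary electrophoresis, gives the signal. HepG2 cells bearing cis-regulated reporter constructs were treated 24 h; activity fitted bidirectionally relative to DMSO negative control.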

Test [5] concerns the target Aryl hydrocarbon receptor (Homo sapiens) (UniProt P35869). As to the kind of experiment: ATG_Ahr_CIS: Attagene CIS-FACTORIAL HepG2 Assay for human Aryl Hydrocarbon Receptor (Ahr) (AID 2282930). The note with it: HepG2 AhR cis-factorial reporter transcription; actives raise or lower the signal. The essentials:
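HepG2 cells transiently transfected with cis-element-driven multiplexed reporter units; endogenous AhR activity read as reporter mRNA 24 h after dosing, via RT-PCR, 6-FAM labelling, HpaI digestion and capillary electrophoresis. Bidirectional fit relative to DMSO.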

Test [6] is described as follows: ATG_AP_1_CIS: Attagene CIS-FACTORIAL HepG2 Assay for human Activator Protein 1 (AP-1) (AID 2282931). The note with it: HepG2 Attagene cis-factorial AP-1 reporter mRNA; actives raise or lower the signal. The essentials: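 Multiplexed HepG2 reporter assay, 24 h dosing. mRNA induction detected by RT-PCR plus capillary electrophoresis. Activity fitted in both directions against DMSO.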

Test [7] is described as follows: ATG_AP_2_CIS: Attagene CIS-FACTORIAL HepG2 Assay for human Activator Protein 2 (AP-2) (AID 2282932). The note with it: HepG2 AP-2 cis-reporter, Attagene transcription factor profiling; actives raise or lower the signal. A digest of the protocol: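 Read-out: fluorescent reporter mRNA via RT-PCR and capillary electrophoresis, 24 h post-dose in transiently transfected HepG2. Endogenous factors drive cis-promoter reporters; gain or loss of signal fitted bidirectionally against DMSO.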

In test [8] the target is Transcription factor E2F1 (Homo sapiens) (UniProt Q01094). As to the kind of experiment: ATG_E2F_CIS: Attagene CIS-FACTORIAL HepG2 Assay for human E2F Transcription Factor 1 (AID 2282935). The note with it: HepG2 Attagene cis-reporter, E2F reporter RNA transcripts; actives raise or lower the signal. The essentials: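 Transient MRTU transfection of HepG2; 24 h compound exposure; RNA → oligo(dT) RT → PCR → FAM label → HpaI cut → CE fluorescence. Gain/loss of signal fit against DMSO.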
Chain of Transcription factor E2F1 (Homo sapiens) (Q01094 whole entry, looked up): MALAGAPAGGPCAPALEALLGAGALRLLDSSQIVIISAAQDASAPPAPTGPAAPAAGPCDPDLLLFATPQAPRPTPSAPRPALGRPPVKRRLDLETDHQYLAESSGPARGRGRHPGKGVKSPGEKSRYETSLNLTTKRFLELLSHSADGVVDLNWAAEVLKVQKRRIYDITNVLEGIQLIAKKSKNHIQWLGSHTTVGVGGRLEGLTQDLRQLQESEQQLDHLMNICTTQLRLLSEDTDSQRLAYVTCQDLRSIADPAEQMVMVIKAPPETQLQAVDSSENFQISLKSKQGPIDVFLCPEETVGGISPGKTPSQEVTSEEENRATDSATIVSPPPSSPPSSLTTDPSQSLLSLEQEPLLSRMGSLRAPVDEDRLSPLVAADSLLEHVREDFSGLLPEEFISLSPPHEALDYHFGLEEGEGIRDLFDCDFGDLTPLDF

A short description of test [9]: ATG_BRE_CIS: Attagene CIS-FACTORIAL HepG2 Assay for human Bone Morphogenetic Protein (BMP) Response Element (BRE) (AID 2282933). To be noted: HepG2 BMP response element reporter, Attagene transcription factor profiling; actives raise or lower the signal. A digest of the protocol: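 A HepG2 multiplex reporter system measured inducible reporter mRNA 24 h post-dosing. Detection: RT-PCR, 6-FAM primer extension, HpaI digestion, capillary electrophoresis. Activity fitted bidirectionally relative to DMSO.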

Test [10] addresses Retinoic acid receptor alpha (Homo sapiens) (UniProt P10276). Put plainly: ATG_DR5_RAR_CIS: Attagene CIS-FACTORIAL HepG2 Assay for human Retinoic Acid Receptor Alpha (RARE), DR5 submotif (AID 2282934). The note with it: HepG2 Attagene cis-factorial RARE DR5 reporter, mRNA; actives raise or lower the signal. The essentials:
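HepG2 cells transiently transfected with multiplexed reporter units; DR5 cis-element drives reporter through endogenous transcription factors. After 24 h dosing, reporter mRNA quantified by RT-PCR, fluorescent labeling, HpaI digestion and capillary electrophoresis; bidirectional fitting versus DMSO.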

Chain of Retinoic acid receptor alpha (Homo sapiens) (P10276 whole entry, looked up): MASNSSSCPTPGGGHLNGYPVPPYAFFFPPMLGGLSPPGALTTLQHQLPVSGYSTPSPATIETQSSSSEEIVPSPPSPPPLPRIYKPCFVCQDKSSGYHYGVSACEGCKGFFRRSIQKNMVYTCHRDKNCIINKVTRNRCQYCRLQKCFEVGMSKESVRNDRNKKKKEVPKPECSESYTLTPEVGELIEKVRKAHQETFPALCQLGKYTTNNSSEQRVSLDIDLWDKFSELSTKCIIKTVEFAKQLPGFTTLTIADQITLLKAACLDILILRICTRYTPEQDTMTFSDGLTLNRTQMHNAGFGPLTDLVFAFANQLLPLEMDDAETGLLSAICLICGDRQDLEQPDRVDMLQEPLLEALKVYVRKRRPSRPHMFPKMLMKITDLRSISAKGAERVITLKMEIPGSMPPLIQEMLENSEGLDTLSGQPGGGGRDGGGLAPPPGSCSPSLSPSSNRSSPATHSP
Chain of Aryl hydrocarbon receptor (Homo sapiens) (P35869 whole entry, looked up): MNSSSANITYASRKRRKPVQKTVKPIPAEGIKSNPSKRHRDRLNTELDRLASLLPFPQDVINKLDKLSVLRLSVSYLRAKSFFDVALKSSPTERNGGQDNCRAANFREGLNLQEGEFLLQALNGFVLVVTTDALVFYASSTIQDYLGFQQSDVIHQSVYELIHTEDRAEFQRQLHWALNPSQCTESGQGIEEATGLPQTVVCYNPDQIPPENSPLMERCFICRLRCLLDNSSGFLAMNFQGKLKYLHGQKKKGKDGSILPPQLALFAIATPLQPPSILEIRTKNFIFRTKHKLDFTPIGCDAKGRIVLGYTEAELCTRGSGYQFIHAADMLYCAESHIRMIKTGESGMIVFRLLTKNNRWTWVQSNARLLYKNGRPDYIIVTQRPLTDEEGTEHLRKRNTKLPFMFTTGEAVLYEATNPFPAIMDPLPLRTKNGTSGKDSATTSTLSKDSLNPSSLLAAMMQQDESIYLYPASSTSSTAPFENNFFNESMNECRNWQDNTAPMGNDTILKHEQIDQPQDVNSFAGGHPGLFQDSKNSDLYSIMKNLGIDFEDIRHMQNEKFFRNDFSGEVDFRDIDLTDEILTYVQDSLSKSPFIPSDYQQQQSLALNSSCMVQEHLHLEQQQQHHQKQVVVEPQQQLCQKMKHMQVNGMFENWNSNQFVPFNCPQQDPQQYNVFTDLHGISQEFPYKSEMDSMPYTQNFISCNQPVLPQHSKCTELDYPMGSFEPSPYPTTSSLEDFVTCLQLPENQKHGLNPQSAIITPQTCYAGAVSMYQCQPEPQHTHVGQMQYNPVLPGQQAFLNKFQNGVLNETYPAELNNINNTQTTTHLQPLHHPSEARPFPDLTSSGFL
Chain of CCAAT/enhancer-binding protein beta (Homo sapiens) (P17676 whole entry, looked up): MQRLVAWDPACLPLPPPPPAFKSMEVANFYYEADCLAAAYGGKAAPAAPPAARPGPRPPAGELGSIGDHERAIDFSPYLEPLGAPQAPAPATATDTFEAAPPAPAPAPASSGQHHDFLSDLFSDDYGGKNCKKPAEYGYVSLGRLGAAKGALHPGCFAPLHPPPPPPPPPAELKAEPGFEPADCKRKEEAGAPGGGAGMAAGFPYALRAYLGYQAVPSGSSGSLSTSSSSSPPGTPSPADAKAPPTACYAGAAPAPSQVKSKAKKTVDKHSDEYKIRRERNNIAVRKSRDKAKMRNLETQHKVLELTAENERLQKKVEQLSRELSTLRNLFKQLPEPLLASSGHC

Consider `O=S(=O)(O)c1ccc(O)c2ncccc12`, for which the outcome in test [1], in [2], in test [3], in test [4], in test [6] and in test [7] was inactive. The compound was classed as inactive in test [8]. In addition, the AC50 in [5] is 37.5 µM (active).

For the compound `CCCCN`, the call in test [1], in test [2], in [3], in test [4], in test [5] and in test [6] was inactive. The compound was classed as inactive in test [9] and in test [8].

For the compound `CC(C)CCCCCCCOC(=O)c1ccc(C(=O)OCCCCCCCC(C)C)c(C(=O)OCCCCCCCC(C)C)c1`, the call in [1], in test [2], in [3], in test [4], in test [5] and in [6] was inactive. For the same compound, the compound was called inactive in test [7] and in test [8].

For `CCCCc1ccc(N)cc1`, the compound was classed as inactive in test [1], in test [2], in [3], in [4], in [5] and in test [6]. Moreover, the call in [7] and in test [8] was inactive.

As for `NC(=O)Nc1ccc(Cl)cc1`, the compound was called inactive in test [1], in [2], in test [3], in test [4], in test [5] and in test [6]. Besides, the outcome in [7] and in [8] was inactive.

Consider `Cc1ncc([N+](=O)[O-])n1C`, for which the compound was classed as inactive in test [1], in test [2], in test [3], in test [4], in [5] and in test [6]. In addition, the result in test [7] and in test [8] was inactive.

`CC(C)Oc1ccccc1O`: the compound was classed as inactive in [1], in [2], in [3], in [4], in test [6] and in [9]. The result in test [8] was inactive. Also, the AC50 in test [5] is 47.8 µM (active).

Regarding `CC(C#N)(CCC(=O)O)N=NC(C)(C#N)CCC(=O)O` (stereo unspecified), the result in test [1], in test [2], in test [3], in test [4], in test [5] and in test [6] was inactive. In addition, the compound was classed as inactive in test [7] and in test [8].

Consider `N#Cc1nc(Cl)c(Cl)c(Cl)c1Cl`, for which the call in [1], in test [5] and in [8] was inactive. For the same compound, the concentration at half-maximal activity (AC50) in test [2] is 6.82 µM (active); in test [3], 7.02 µM (active); in test [4] it was 3.14 µM (active); in [6] it was 6.02 µM (active); in [9], 5.89 µM (active).

With `CCCCCCCCCCN`, the compound was classed as inactive in test [1], in [2], in [3], in test [4], in [5] and in test [6]. Besides, the outcome in [9], in [10] and in [8] was inactive.

`CC(C)(C)C(=O)c1ccccc1`: the call in [1], in test [2], in [3], in [4], in test [5] and in test [6] was inactive. Besides, the compound was called inactive in test [9] and in test [8].

Turning to `CCCCOCCOCCOCCOCCO`, the compound was called inactive in test [1], in test [2], in test [3], in test [4], in test [5] and in test [6]. Further, the call in [7] and in test [8] was inactive.

On to `O=P(c1ccccc1)(c1ccccc1)c1ccccc1`, for which the compound was classed as inactive in [1], in test [2], in test [3], in test [5], in test [6] and in test [9]. In [8], the outcome was inactive. Also, the AC50 in test [4] was 58.6 µM (active).

With `c1ccc2sc(SN(C3CCCCC3)C3CCCCC3)nc2c1`, the result in test [1], in [2], in test [4], in [9] and in test [8] was inactive. In addition, the AC50 in test [3] was 8.13 µM (active); in [5] it was 49.1 µM (active); in test [6] it was 11.9 µM (active).

For `Clc1sc(Cl)c(Cl)c1Cl`, the outcome in [1], in test [2], in test [3], in test [4], in test [5] and in test [6] was inactive. The call in test [9] and in [8] was inactive.

Take `c1cc(C(c2ccc(OCC3CO3)cc2)c2ccc(OCC3CO3)cc2)ccc1OCC1CO1` (stereo unspecified): the half-maximal activity concentration (AC50) in [1] is 25.2 µM (active); in test [3], 26.3 µM (active); in test [4], 53.2 µM (active); in [7] it was 8.7 µM (active). For the same compound, the outcome in test [2], in test [5], in test [9] and in test [8] was inactive.

As for `CC(C)[C@@H]1CC[C@@H](C)CC1=O`, the result in [1], in test [2], in [3], in test [4], in test [5] and in test [7] was inactive. Moreover, the compound was called inactive in test [9] and in test [8].

With `Cc1ccc2n[nH]nc2c1`, the outcome in test [1], in [2], in [3], in [4], in test [7] and in test [9] was inactive. The result in test [8] was inactive. For the same compound, the concentration at half-maximal activity (AC50) in test [5] was 16.3 µM (active).

In the case of `CC(CCO)CCc1ccccc1` (stereo unspecified), the compound was called inactive in test [1], in [2], in test [3], in test [4], in test [5] and in test [7]. Besides, the compound was called inactive in [8].

On to `CCCCCC=CCC(=O)OC`, for which the compound was called inactive in test [1], in test [2], in [3], in test [4], in test [5] and in test [9]. The call in test [10] and in test [8] was inactive.

With `c1ccc(CCCc2ccccn2)cc1`, the call in test [1], in [2], in test [3], in test [4], in [5] and in test [7] was inactive. For the same compound, the result in test [9] was inactive. In addition, the AC50 in test [8] is 72.7 µM (active).

For the compound `O=C(O)CCCCCCCC(=O)O`, the result in [1], in [2], in test [3], in test [4], in [5] and in test [7] was inactive. In addition, the compound was classed as inactive in [9], in [10] and in [8].

Regarding `CC(C)C[C@H]1C(=O)N2CCC[C@H]2[C@]2(O)O[C@](NC(=O)[C@@H]3C=C4c5cccc6[nH]c(Br)c(c56)C[C@H]4N(C)C3)(C(C)C)C(=O)N12`, the compound was called inactive in test [1], in [2], in [3], in [5], in test [7] and in [9]. The call in [10] and in [8] was inactive. In test [4], the AC50 is 7.76 µM (active).

With `O=C(OCc1ccccc1)C(=O)OCc1ccccc1`, the compound was called inactive in [1], in [2], in test [3], in [4], in test [5] and in test [7]. In addition, the call in [9] and in [8] was inactive.

For `CN(CCOc1ccc(CC2SC(=O)NC2=O)cc1)c1ccccn1` (stereo unspecified), the compound was classed as inactive in test [1], in test [2], in [3], in test [4], in test [5] and in test [7]. Further, the compound was classed as inactive in [9] and in [8].

With `CCCCCNCCCCC`, the result in test [1], in test [2], in [3], in test [4], in test [5] and in test [6] was inactive. Moreover, the compound was called inactive in test [10] and in [8].

Turning to `Clc1nc(C(Cl)(Cl)Cl)c(Cl)c(Cl)c1Cl`, the compound was classed as inactive in test [1], in test [2], in test [7] and in test [9]. Moreover, the AC50 in test [3] was 24.9 µM (active); in test [4] it was 18 µM (active); in test [5], 12.6 µM (active); in test [8] it was 22.6 µM (active).

In the case of `Nc1cc(Cl)c(O)c(Cl)c1`, the call in [1], in [2], in test [4], in test [5], in test [9] and in test [8] was inactive. Besides, the AC50 in test [3] was 186 µM (active).

In the case of `CC1(C)[C@H]2CC[C@]1(C)[C@H](O)C2`, the compound was classed as inactive in test [1], in [2], in [3], in [4], in test [5] and in test [7]. Besides, the outcome in test [9] and in test [8] was inactive.

In the case of `COc1ccnc(CS(=O)c2nc3cc(OC(F)F)ccc3[nH]2)c1OC` (stereo unspecified), the outcome in [1], in test [2], in test [3], in test [4], in test [5] and in test [7] was inactive. The compound was classed as inactive in test [9] and in [8].

Values taken from PubChem BioAssay (EPA / NIEHS).
